Source: publication PMC5540273 (PLoS ONE, 2017)

These compounds were tested on T1, LOK. Settings: concentration: 1 μM, replicates: in singlicate; n = 1.
T1 construct: gene STK10
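Note: KINOMEscan kinase panel screen.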

Row | Structure (SMILES) | %Inh
1 | CSc1ccc(-c2cc3ncnc(SCC(=O)O)c3s2)cc1 | 19%
2 | COc1ccc(Nc2nccc(N3CCC(NC(=O)Nc4cc(C)ccc4C)C3)n2)cc1 (stereo not shown) [GSK1379741] | 0%
3 | Nc1nc(-c2ccc3c(N)n[nH]c3c2)cc(N2CCCC2)n1 [GSK2227430] | 0%
4 | c1ccc(-c2n[nH]cc2-c2ccnc3ccccc23)nc1 [GW271431] | 0%
5 | O=C1NC(=O)C(N2CCc3ccccc32)=C1c1cccc(Cl)c1 [SB-408010] | 0%
6 | COc1ccc(Nc2ncc(C#N)c(Nc3ccccc3C(N)=O)n2)cc1N1CCN(C)CC1.Cl [GSK1558669] | 99%
7 | Cc1ccc(NC(=O)c2ccnc(N3CCN(C)CC3)c2)cc1-c1ccc(C(=O)NCC2CC2)cc1 [GW775604] | 9%
8 | Cc1nnc(-c2ccc3occ(-c4ccc(C(C)O)cc4)c3c2)o1 (stereo not shown) | 4%
9 | COc1ccc(COc2cc(-n3cnc4ccccc43)sc2C(N)=O)cc1 [GSK1024304] | 0%
10 | CCc1nc(-c2cccc(C)c2)c(-c2ccnc(NCc3ccccc3)c2)s1 | 19%
11 | NS(=O)(=O)c1cccc(-c2ccc3nccc(-c4cccc(S(N)(=O)=O)c4)c3c2)c1 [GW867253] | 2%
12 | Cc1cccc(-c2nc(Nc3ccc4ncsc4c3)c3ccccc3n2)n1 [GW867588] | 27%
13 | CC(C)Oc1ccc2c(-c3ccnc(Nc4ccc(N5CCN(C)CC5)cc4)n3)cnn2n1 [GW696155] | 0%
14 | CN(C(=O)c1ccc(-c2cc(-c3c[nH]nc3-c3ccccn3)ccn2)cc1)C1CCOCC1 [GW810083] | 0%
15 | COc1cc(Nc2nccc(N3CCC(NC(=O)c4cccc(NC(C)=O)c4)C3)n2)cc(OC)c1OC (stereo not shown) [GSK1379754] | 0%
16 | O=C(NCCCN1CCOCC1)c1cccc(Nc2nccc(Nc3ccc(Oc4ccccc4)cc3)n2)c1 [GW663929] | 23%
17 | COc1cc2c(cc1OC[C@@H](O)CO)ncc1c3ccc(C#N)cc3[nH]c21 | 20%

Row | Structure (SMILES) | %Inh
18 | COc1ccc(CNC(=O)NC2CCN(c3ccnc(Nc4ccc(OC)cc4)n3)C2)cc1 (stereo not shown) [GSK1379727] | 0%
19 | COc1ccc(S(=O)(=O)NC2CCN(c3cc(C)nc(Nc4cccc(C#N)c4)n3)CC2)cc1.O=C(O)C(F)(F)F [GSK1653539] | 0%
20 | N#Cc1ccc(-c2cc(-c3c[nH]nc3-c3ccccn3)ccn2)cc1 [GW693028] | 0%
21 | c1ccc(-c2cc(-c3c[nH]nc3-c3ccccn3)ccn2)cc1 [GW576604] | 0%
22 | NCC(NC(=O)c1cc(-c2cn[nH]c2)c(-c2ccnc3[nH]ccc23)s1)c1ccccc1.O=C(O)C(F)(F)F.O=C(O)C(F)(F)F (stereo not shown) [GSK1325775] | 0%
23 | Cn1cc(-c2ccc3c(c2)CCN3C(=O)Cc2ccccc2Cl)c2c(N)ncnc21 [GSK2608885] | 99.8%
24 | O=c1cc(N2CCOCC2)nc2n(Cc3cccc(Cl)c3Cl)c(C3CC3)nn12 [GSK2358994] | 0%
25 | COc1cc2c(cc1OCCN1CCN(C)CC1)ncc1c3ccc(C#N)cc3[nH]c21 | 33%
26 | Cl.Nc1ncnc2occ(-c3ccc(NC(=O)Nc4cc(C(F)(F)F)ccc4F)cc3)c12 [SB-707548] | 99.9%
27 | O=C1Cc2cc(Nc3nc(NCc4cccc(S(=O)(=O)C(F)(F)F)c4)ncc3C(F)(F)F)ccc2N1 | 1%
28 | Cc1nnc(-c2ccc(C)c(-c3ccc(C(=O)Nc4ccc(NS(C)(=O)=O)cc4)cc3)c2)o1 [GW702865] | 6%
29 | O=c1cc(N2CCOCC2)nc2n(Cc3cccc(F)c3)ccn12 [GSK2297430] | 0%
30 | COc1ccc(Nc2nccc(N3CCC(NC(=O)Nc4cccc(C(C)=O)c4)C3)n2)cc1 (stereo not shown) [GSK1379731] | 0%
31 | CCCCCc1nc2c(N)ncnc2n1CCCCC [SKF-97255] | 14%
32 | Nc1nccc(-c2c(-c3ccc(F)cc3)ncn2C2CCN(CC(F)(F)F)CC2)n1 [SB-236560] | 2%
33 | Fc1ccc(-c2ncn(CCCN3CCOCC3)c2-c2cccnc2)cc1 [SB-211743] | 14%
34 | O=C(Nc1cccc(-c2nn3ncccc3c2-c2ccnc(Nc3cccc(C(F)(F)F)c3)n2)c1)c1c(F)cccc1F [GSK299495] | 96.6%
